Test results reported in PubChem BioAssay AID1159580 (chemical genetic matrix, 2015).
The whole screen tested about 5,500 compounds, of which about 2,000 (36%) were called active. About 18% were inconclusive and are not listed. Rule as the data show it: active = normalized growth mostly below about 0.91 (no sharp cut-off); inconclusive = no clear call, values can overlap the other calls; inactive = mostly above about 0.92. This is one part of the list.

Assay: chemical genetic growth profiling, strain panel (AID 1159580);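 also: tested at 20 µM; growth read once vehicle control cultures reached saturation at 30 °C; 1 = growth at the plate median or of vehicle wells; lower values mean less growth of the strain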
Details: S. cerevisiae deletion strains, growth OD

Measured: normalized growth

NC/C=C/C(=O)O
inactive: locus YAL013W, strain DEP1, active compounds read low 1.02 | locus YAL021C, strain ccr4, active compounds read low 0.968 | locus YAL026C, strain drs2, active compounds read low 0.997 | locus YAL030W, strain snc1, active compounds read low 1 | locus YAL040C, strain CLN3, active compounds read low 0.998 | locus YBL061C, strain skt5, active compounds read low 1.01 | locus YBR009C, strain hhf1, active compounds read low 1.01 | locus YBR021W, strain FUR4, active compounds read low 1.01 | locus YBR023C, strain chs3, active compounds read low 1 | locus YBR171W, strain sec66, active compounds read low 0.985 | locus YBR229C, strain ROT2, active compounds read low 1.01 | locus YBR231C, strain swc5, active compounds read low 1.02 | locus YBR279W, strain paf1, active compounds read low 1.01 | locus YCL011C, strain gbp2, active compounds read low 0.983 | locus YCL016C, strain dcc1, active compounds read low 1.01 | locus YCL029C, strain bik1, active compounds read low 1.02 | locus YCL061C, strain MRC1 (second series), active compounds read low 1 | locus YCL061C, strain MRC1, active compounds read low 0.987 | locus YCL069W, strain vba3, active compounds read low 0.992 | locus YCR088W, strain abp1, active compounds read low 0.986 | locus YDL005C, strain med2, active compounds read low 1.01 | locus YDL035C, strain GPR1, active compounds read low 1.04 | locus YDL040C, strain nat1, active compounds read low 1 | locus YDL074C, strain BRE1, active compounds read low 0.986 | locus YDL101C, strain DUN1, active compounds read low 1 | locus YDL134C, strain PPH21, active compounds read low 1.01 | locus YDL185W, strain tfp1, active compounds read low 1.02 | locus YDL192W, strain arf1, active compounds read low 1.01 | locus YDR001C, strain nth1, active compounds read low 0.987 | locus YDR069C, strain doa4, active compounds read low 1.03 | locus YDR101C, strain arx1, active compounds read low 1.02 | locus YDR137W, strain rgp1, active compounds read low 1.01 | locus YDR150W, strain NUM1, active compounds read low 1.01 | locus YDR159W, strain sac3, active compounds read low 1.02 | locus YDR162C, strain NBP2, active compounds read low 0.986 | locus YDR195W, strain ref2 1.01 | locus YDR297W, strain sur2, active compounds read low 1.01 | locus YDR318W, strain mcm21, active compounds read low 1.05 | locus YDR334W, strain swr1, active compounds read low 1 | locus YDR335W, strain msn5, active compounds read low 1.01 | locus YDR363W, strain ESC2, active compounds read low 0.999 | locus YDR388W, active compounds read low 1.01 | locus YDR392W, strain spt3, active compounds read low 0.965 | locus YDR502C, strain sam2, active compounds read low 0.999 | locus YEL003W, strain gim4, active compounds read low 0.99 | locus YEL037C, strain rad23, active compounds read low 0.982 | locus YEL061C, strain CIN8 (second series), active compounds read low 0.99 | locus YEL061C, strain CIN8, active compounds read low 1.01 | locus YER002W, strain NOP16, active compounds read low 0.975 | locus YER015W, strain faa2, active compounds read low 1.01 | locus YER016W, strain bim1, active compounds read low 1.02 | locus YER110C, active compounds read low 1.02 | locus YER111C, strain swi4, active compounds read low 0.98 | locus YER155C, strain BEM2 (second series), active compounds read low 1.01 | locus YER155C, strain BEM2, active compounds read low 0.999 | locus YER167W, strain BCK2, active compounds read low 1.05 | locus YFR010W, strain ubp6, active compounds read low 1.01 | locus YGL078C, strain dbp3, active compounds read low 0.994 | locus YGL086W, strain mad1, active compounds read low 1.04 | locus YGL167C, strain pmr1, active compounds read low 1.01 | locus YGL173C, strain kem1, active compounds read low 1.01 | locus YGL227W, strain vid30, active compounds read low 0.988 | locus YGL240W, strain doc1, active compounds read low 1.02 | locus YGL248W, strain PDE1, active compounds read low 1.01 | locus YGL253W, strain hxk2, active compounds read low 1 | locus YGR078C, strain PAC10, active compounds read low 1.01 | locus YGR135W, strain pre9, active compounds read low 0.996 | locus YGR229C, strain SMI1, active compounds read low 1.01 | locus YGR252W, strain gcn5, active compounds read low 1.03 | locus YHR013C, strain ard1, active compounds read low 0.999 | locus YHR027C, strain rpn1, active compounds read low 1.01 | locus YHR030C, strain SLT2, active compounds read low 1.01 | locus YHR079C, strain IRE1 (second series), active compounds read low 1.01 | locus YHR094C, strain hxt1, active compounds read low 1.01 | locus YHR129C, strain ARP1, active compounds read low 1.02 | locus YHR142W, strain chs7, active compounds read low 0.975 | locus YHR200W, strain rpn10, active compounds read low 1.02 | locus YIL066C, strain RNR3, active compounds read low 1.02 | locus YIL073C, strain SPO22, active compounds read low 1.13 | locus YIL125W, strain kgd1, active compounds read low 1.01 | locus YIR030C, strain dcg1, active compounds read low 1.02 | locus YJL092W, strain hpr5, active compounds read low 0.984 | locus YJL095W, strain BCK1 (second series), active compounds read low 1.01 | locus YJL095W, strain BCK1, active compounds read low 1.03 | locus YJL115W, strain asf1, active compounds read low 0.994 | locus YJL129C, strain trk1, active compounds read low 0.994 | locus YJL134W, strain LCB3, active compounds read low 1.01 | locus YJL154C, strain vps35, active compounds read low 0.987 | locus YJL164C, strain tpk1, active compounds read low 0.989 | locus YJL166W, strain qcr8, active compounds read low 1.02 | locus YJL168C, strain set2, active compounds read low 1 | locus YJL187C, strain SWE1 (second series), active compounds read low 1.01 | locus YJL187C, strain SWE1, active compounds read low 1.02
